C diff growth – inhibitors of Clostridium difficile growth; Clostridium difficile clinical isolate growth, OD600, 24 h; stronger effect = lower value; growth activity, negative = inhibition, % at 16 µg/mL (by protocol); 86,000 compounds, 0.25% hits; AID 1259249;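 active = mean growth activity at or below -80% and every replicate also at or below -80%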
T cruzi growth-1 – inhibitors of T. cruzi proliferation | 77,000 compounds, 5.9% hits | inhibition, % at 8.34 µM | T. cruzi beta-gal in NIH3T3, GalScreen luminescence, 90 h;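 active = mean inhibition above about 93%, with at least 55% of replicates each passing it, limit read from the data, passing the limit was not always enough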
T cruzi growth-2 – blocks T. cruzi growth in NIH3T3 host cells. 5,600 compounds, 72% hits. inhibition, % at 8.35 µM. shares compounds with T cruzi growth-1. T. cruzi beta-gal in NIH3T3, GalScreen luminescence, 90 h;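 active = mean replicate inhibition above about 95% and at least 55% of replicates individually reaching it, limit read from the data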
T cruzi growth-3 – inhibitors of T. cruzi proliferation; T. cruzi beta-gal in NIH3T3, GalScreen luminescence, 90 h; shares compounds with T cruzi growth-1; 5,600 compounds, 21% hits; inhibition, % at 2.09 µM;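 active = mean inhibition above about 95%, with at least 55% of replicates also reaching it, limit read from the data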
NIH3T3 tox – cytotoxicity in mouse NIH/3T3 fibroblasts; NIH/3T3 viability, CellTiter-Glo ATP luminescence, 90 h; shares compounds with T cruzi growth-1; 5,600 compounds, 14% hits; cytotoxicity (signal decrease), % at 8.35 µM; AID 651742;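 active = mean signal decrease across replicates above about 35% based on untreated-well scatter, with enough replicates individually passing, limit read from the data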
3T3 cytotox 2 – cytotoxicity in mouse NIH/3T3 fibroblasts. inhibition, % at 24.9 µM. 5,600 compounds, 56% hits. shares compounds with T cruzi growth-1. NIH/3T3 viability, CellTiter-Glo ATP luminescence, 90 h;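 active = mean loss of cell viability signal at or above a set limit, and enough replicates individually reaching it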
Of the large screens only hits and unclear results are named; the others gave an inactive call (follow-up assays come after a bar, where shown); ! = not confirmed by another sample. Only a selection was taken, and hits are over-represented in it overall.

C[C@@H]1CN([C@@H](C)CO)S(=O)(=O)c2ccc(-c3ccccc3)cc2O[C@@H]1CN(C)C(=O)c1ccc2c(c1)OCO2	none (no result: T cruzi growth-1)
C[C@H](CO)N1C[C@H](C)[C@H](CN(C)Cc2ccc3c(c2)OCO3)Oc2ccc(NC(=O)Nc3ccc(C(F)(F)F)cc3)cc2CC1=O	T cruzi growth-1 97 | T cruzi growth-2 109 | T cruzi growth-3 104 | NIH3T3 tox inactive | 3T3 cytotox 2 84
CN1c2ccc(-c3ccccc3)cc2[C@H]2[C@H](CCN2C(=O)c2ccccc2)[C@H]1CO	none
O=C(C[C@H]1CC[C@@H]2[C@H](COC[C@H](O)CN2C(=O)Nc2ccc(Cl)c(Cl)c2)O1)NCc1ccc(Cl)c(Cl)c1	T cruzi growth-1 106 (no result: C diff growth) | T cruzi growth-2 96 | T cruzi growth-3 inactive | NIH3T3 tox inactive | 3T3 cytotox 2 104
C[C@@H]1CN([C@H](C)CO)C(=O)CCCn2nncc2CO[C@@H]1CN(C)S(=O)(=O)c1cccc(F)c1	T cruzi growth-1 144! | T cruzi growth-2 103 | T cruzi growth-3 inactive | NIH3T3 tox inactive | 3T3 cytotox 2 inactive
CNC[C@@H]1OCCCC[C@@H](C)Oc2ccc(NC(=O)c3ccccc3)cc2C(=O)N([C@H](C)CO)C[C@@H]1C	none
Cc1ccccc1S(=O)(=O)N1CC[C@@H]2[C@@H](CO)Nc3ccc(-c4ccccc4F)cc3[C@@H]21	T cruzi growth-1 119.0 | T cruzi growth-2 102.0 | T cruzi growth-3 inactive | NIH3T3 tox 39.4 | 3T3 cytotox 2 103.8
CO[C@H]1CN(C)C(=O)c2cc(NC(=O)c3ccccc3F)ccc2OC[C@@H](C)N(C(C)=O)C[C@H]1C	none (no result: C diff growth)
COc1ccc(S(=O)(=O)N(C)C[C@@H]2OCCCC[C@H](C)Oc3ccc(NS(=O)(=O)c4ccccc4)cc3C(=O)N([C@H](C)CO)C[C@@H]2C)cc1	none
C[C@H](CO)N1C[C@H](C)[C@@H](CN(C)C(=O)NC2CCCCC2)OCCCC[C@H](C)Oc2ccc(NC(=O)CCC(F)(F)F)cc2C1=O	none
COc1ccc(NC(=O)N(C)C[C@@H]2Oc3ncc(-c4cc5ccccc5o4)cc3C(=O)N([C@H](C)CO)C[C@@H]2C)cc1	T cruzi growth-1 109.2 | T cruzi growth-2 106.2 | T cruzi growth-3 inactive | NIH3T3 tox inactive | 3T3 cytotox 2 33.6
CNC[C@@H]1Oc2c(N)cccc2C(=O)N([C@@H](C)CO)C[C@H]1C	none
O=C(NCc1cc(F)cc(F)c1)[C@H]1[C@H](CO)[C@H]2Cn3c(cccc3=O)[C@@H]1N2	none
O=C(Nc1cc(F)ccc1F)N1CCCCN2[C@H](CO)[C@@H](c3ccc(-c4ccccc4)cc3)[C@H]2C1	none
O=S(=O)(Cc1ccccc1)N1CCCCN2[C@H](C1)[C@H](c1ccc(-c3cccnc3)cc1)[C@@H]2CO	T cruzi growth-1 98 | T cruzi growth-2 inactive | T cruzi growth-3 inactive | NIH3T3 tox inactive | 3T3 cytotox 2 inactive
CNC(=O)C[C@@H]1CC[C@H]2[C@@H](COC[C@H](O)CN2C(=O)Nc2ccc(Cl)c(Cl)c2)O1	none
C[C@H]1CN([C@@H](C)CO)S(=O)(=O)c2ccc(-c3ccccc3F)cc2O[C@@H]1CN(C)S(C)(=O)=O	none
COc1ccc(S(=O)(=O)N(C)C[C@H]2OCCCC[C@@H](C)Oc3ccc(NS(=O)(=O)c4cn(C)cn4)cc3C(=O)N([C@@H](C)CO)C[C@@H]2C)cc1	none (no result: C diff growth)
C[C@H](CO)N1C[C@H](C)[C@H](CN(C)C(=O)Nc2ccccc2F)Oc2cc(-c3ccc(F)cc3)ccc2S1(=O)=O	none
O=C(NC1CCCC1)N1CCCCN2[C@H](CO)[C@@H](c3ccc(/C=C/c4ccccc4)cc3)[C@@H]2C1	T cruzi growth-1 107 | T cruzi growth-2 100 | T cruzi growth-3 101 | NIH3T3 tox inactive | 3T3 cytotox 2 104

Bioassay records (PubChem)
